The record followed here is ChEMBL document CHEMBL4513216, “Probing the Open Global Health Chemical Diversity Library for Multistage-Active Starting Points for Next-Generation Antimalarials” (ACS Infect Dis, 2020).

Structures are written as SMILES. Among all 69,000 compounds or so, about 8,600 (12%) showed an effect of 50% or more. What follows is part of a selection rich in strong results, with near analogues and random picks from the rest.

In the test the test system is Plasmodium berghei. The test can be described thus: Screen against P. berghei liver stage (PbLuc), transformed with Luciferase, at 10uM. The class given is functional, HepG2. The conditions noted are these: tested at 10 uM.
Turning to `CN1CC(C(=O)NCc2ccc(Br)cc2F)CC1=O` (centres undefined), the INHIBITION came out at -18.5%.

Turning to `O=C(C[C@@H]1COC[C@H]2CN(C(=O)c3cccnc3)C[C@@H]12)N1CCOCC1`, the INHIBITION stood at -81.1%.

Take `CCCc1nnsc1C(=O)N1CCCC1(C)C(=O)N1CCOCC1` (centres undefined): the INHIBITION is recorded as -53.1%.

With `COc1ccc(CN(Cc2cncn2C)CC2CCCO2)cc1OC` (centres undefined), the INHIBITION was 15.9%.

Take `CCN(Cc1ccncc1)c1cc(C2CCN2C(C)=O)nc(C)n1` (centres undefined): the INHIBITION came out at 19.775%.

As to `CC[C@@H]1N(Cc2ccc(F)cc2)CCC[C@]12CCC(=O)N2CCOC`, the INHIBITION came to -69.5%.

Take `Cc1cc(C)c(C(=O)NCCNc2ncnc3ccccc23)c(=O)[nH]1`: the INHIBITION is listed as -21.6%.

On to `COCCN1CCC(N(Cc2noc(C3CC3)n2)C(C)=O)C1` (centres undefined), for which the INHIBITION was determined as 23.4%.

With `CCNC(=O)C1(Cc2cc(-c3ccccc3)no2)CCCN(C)C1` (centres undefined), the INHIBITION is 10.9%.

For `Cc1cc(NC(=O)CN2CCOC(Cn3nc(C)cc3C)C2)n(C)n1` (centres undefined), the INHIBITION stood at 56%.

Consider `CNc1cc(N2CCCC2CNCc2cccnc2C)ncn1` (centres undefined), for which the INHIBITION was 21.5%.

As to `O=C1N(Cc2cccc(F)c2)CCC12CCN(c1ccccn1)CC2`, the INHIBITION worked out at -15.9%.

Turning to `Cc1nnc(N2CCCC3(CN(Cc4cccnc4)CCO3)C2)o1` (centres undefined), the INHIBITION is reported as 22.2%.

`CCOC(=O)C1(CCOC)CCCN(Cc2nccn2CC)C1` (centres undefined): the INHIBITION is given as 62.2%.

`CCOCCc1nc(-c2cnn3c(C)cc(C)nc23)no1`: the INHIBITION is 10.6%.

For `COCc1nc(C(=O)NS(=O)(=O)c2ccc(F)cc2F)cs1`, the INHIBITION was -1.95%.

Consider `CCOCCCn1c(NC(=O)c2ccc(C)nc2)nc2ccccc21`, for which the INHIBITION is given as 37.2%.

Consider `CC(C)n1cc(CN2CCCN(C(=O)c3ccc[nH]3)CC2)cn1`, for which the INHIBITION is recorded as 52.1%.

For `Cc1nn(C)c(Oc2cccc(F)c2)c1NC(=O)C1CCCO1` (centres undefined), the INHIBITION is 29.8%.

With `CN(C)C(=O)N1CCC2(CC1)CNc1ccc(F)cc12`, the INHIBITION came to 49.1%.

As to `CNc1nc(CNC(=O)Nc2ccc(OC(C)C)cc2C)cs1`, the INHIBITION is listed as 57.2%.

As to `O=C(CCc1cccnc1)N(Cc1ccsc1)CC1CCCO1` (centres undefined), the INHIBITION was determined as -9.86%.

Consider `CCn1ncc2c1C(COC)N(C(=O)c1ccsc1)CC2` (centres undefined), for which the INHIBITION is on record as 43.9%.

Consider `O=C1C[C@H]2[C@@H](CCN2C(=O)Cc2ccccc2)N1Cc1cccnc1`, for which the INHIBITION is -6.05%.

As for `OCCn1nccc1C1CCN(CCOc2ccc(Cl)cc2)CC1`, the INHIBITION came to 38.8%.

As for `NC(=O)CC1CCN(C(=O)NCc2cccc(-n3cccn3)c2)CC1`, the INHIBITION is on record as -0.378%.

For the compound `CO[C@H]1C[C@@H](O)C12CCN(C(=O)CCCOc1ccccc1)CC2`, the INHIBITION came to 72.3%.

With `COCC(=O)N1CCCC1c1csc(Nc2cnccn2)n1` (centres undefined), the INHIBITION was 44.1%.

With `Fc1cnc(N2CCCC3(CCN(Cc4ccsc4)C3)C2)nc1` (centres undefined), the INHIBITION was found to be 43.8%.

`Cc1noc([C@@]23CCO[C@@H]2CCN(C(=O)c2c(C)noc2C)C3)n1`: the INHIBITION came out at 28.2%.

On to `CN1CCCC1c1ccnc(-c2ccccc2)n1` (centres undefined), for which the INHIBITION was -24.4%.

With `Cc1ccc(CN2CCC3(CC(C(=O)NCC4CC4)=NO3)C2)cc1C` (centres undefined), the INHIBITION is recorded as 31.2%.

Turning to `O=C(Cc1ccc(F)cc1)NCc1ccc(C(=O)O)o1`, the INHIBITION was determined as 1.62%.

Consider `CC1CCCCN1Cc1ccc(-c2ccccc2C(=O)O)cc1` (centres undefined), for which the INHIBITION is recorded as 25.3%.

On to `CC(NC(=O)c1ccc(=O)n(C)c1)c1ccccc1-n1cccn1` (centres undefined), for which the INHIBITION is listed as 53.8%.

For `c1ncn(CC2CCCN2Cc2csc(C3CCCCC3)n2)n1` (centres undefined), the INHIBITION amounted to 23.5%.

With `c1csc(C2(NCc3csc(C4CC4)n3)CCCC2)n1`, the INHIBITION worked out at -9.44%.

On to `CC(C)(C)NC(=O)CN1CCNCC1`, for which the INHIBITION was -30%.

In the case of `Cc1cc(C)n(CC2CCCN2C(=O)c2ccc3c(c2)COC3)n1` (centres undefined), the INHIBITION was found to be 51.6%.

Regarding `CN(Cc1ccc2c(c1)OCO2)Cc1nc2c(cnn2C)c(=O)[nH]1`, the INHIBITION was 13.9%.

As for `CCS(=O)(=O)N1CCc2c(cccc2NC(=O)NCCO)C1`, the INHIBITION is on record as 50.8%.

With `Cn1ncc2c(NCCC34CCCN3CCC4)nc(C3CCCC3)nc21`, the INHIBITION was -12.2%.

Regarding `O=C(CCn1cc(Cl)cn1)N1CCC2(CC1)OCCCC2O` (centres undefined), the INHIBITION was 2.79%.

Regarding `COc1ccc(C2=CCN(C(=O)C3CCCN(C(C)=O)C3)CC2)cc1` (centres undefined), the INHIBITION worked out at 1.78%.

Regarding `CN(C)CCNc1ccc(-c2nc(COc3ccccc3)no2)cn1`, the INHIBITION worked out at 56.5%.

As for `c1coc(CN2CCC3(CC2)COC(COCC2CC2)C3)c1` (centres undefined), the INHIBITION is on record as -28.2%.

For the compound `O=S(=O)(CCO)CCc1ccccc1Cl`, the INHIBITION was found to be 25.2%.

In the case of `Cc1cccc(CNC2CCCc3c2cnn3Cc2ccccc2)c1` (centres undefined), the INHIBITION is reported as 26.4%.

`Cc1ccccc1-c1cncc(C2CCN(CC(=O)N(C)C)CC2)n1`: the INHIBITION was -0.371%.

For `Cc1cc(CN2CC[C@H]3C[C@H](C(=O)N4CCC(C)CC4)O[C@H]3C2)no1`, the INHIBITION is on record as 34.7%.

Consider `O=C(c1cccnc1)N1CCN(c2ccc(-n3cccc3)nn2)CC1`, for which the INHIBITION is reported as 0.647%.

For the compound `O=C(NCCc1cccs1)[C@H]1CO[C@H]2CCN(CC3CC3)C[C@H]2C1`, the INHIBITION amounted to 17.7%.

For `CC(C)c1cc(C(=O)NCCCN(C)C)nc(N2CCCC2)n1`, the INHIBITION was determined as 52.4%.

Consider `CC(C)N1CCCCC1CCn1cnc2cc(C(F)(F)F)ccc2c1=O` (centres undefined), for which the INHIBITION is on record as 47.9%.
